# Assay results: PubChem BioAssay AID624171 (National Center for Advancing Translational Sciences (NCATS), 2012)
# In all, about 410,000 compounds went through this assay and about 1,200 (0.29%) were called active. A call without a number means that no potency is given here. About 2% were inconclusive and are not listed. For the sample, actives were picked, then their nearest neighbours and some compounds at random. A number with no mark means an inactive call. Calls follow the shape of the dose curve; as a rule, active = well fitted activation curve with a large enough effect; inconclusive = small, poorly fitted or top-dose-only effect; inactive = flat fitted curve, though single readings scatter.
# Test: qHTS of Nrf2 Activators; also: nearly all actives have a fitted effect of over 65% in size
# Conditions: AREc32 ARE-luciferase reporter (MCF7-derived line), luminescence, 24 h; series mostly up to 46.1 µM
# Excerpt: Many diseases have some form of oxidative stress injury and ties to inflammation, causing a host of problems for the patient. The antioxidant response element (ARE) plays an important role in alleviating the harmful effects of oxidative stress. The antioxidant response element (ARE) is a transcriptional regulatory element involved in the activation of genes coding for a number of antioxidant proteins and detoxifying enzymes. These enzymes work in concert to protect tissues from oxidative insults and chemical toxicities in human hepatocytes and immune cells. The protective effects of ARE activation are primarily triggered through Nrf2 (NF-E2-related factor) binding to and activating AREs. It is known that Nrf2 controls the production of over 250 antioxidant and detoxification proteins (Hu et al., 2006), thereby protecting tissues by increasing cellular antioxidant content and suppressing inflammatory signaling pathways. The transcription factor Nrf2 is a central link between oxidative chemicals, such as phenolic antioxidants and electrophilic compounds, and the activation of ARE. Nrf2 levels are constitutively low as a consequence of its interaction with Keap1, which targets its degradation (Zipper and Mulcahy, 2002). Electrophiles react with key cysteine residues in Keap1, releasing Nrf2 and allowing its translocation to the nucleus. Once within the nucleus, Nrf2 complexes with coactivators such as p300, and binds to the AREs to induce gene transcription of cytoprotective enzymes, resulting in the prevention of toxicity. Activation of Nrf2 protects tissues by increasing cellular antioxidant content and suppressing inflammatory signaling pathways. Identifying novel and potent Nrf2 activators by using the AREc32 cell line to detect ARE activation by small molecules will lead to the identification and development of probes to study protective pathways in multiple tissues. These specific probes are essential to study the ARE pathway, and eventually to determine whether this pathway does activate genes that could protect against a host of diseases, including cardiovascular diseases, obesity, diabetes, Alzheimer's, and Parkinson's disease.
# This project's aim is to identify novel and potent Nrf2 activators by using the AREc32 cell line to detect ARE activation by small molecules, which will lead to the identification and development of probes to study the ARE pathway.
# NIH Chemical Genomics Center [NCGC]
# NIH Molecular Libraries Probe Centers Network [MLPCN]
# Assay Submitter (PI): Curtis Klaassen, University of Kansas Medical Center
# 5 uL of 1000 cells/well of AREc32_Fluc cells are seeded into 1536-well plate in OPTI-MEM medium with 5% FBS. The plates are incubated overnight at 37 deg C with 5% CO2. Then through pin tool transfer, 23 nL of compounds are added to each well before a 24 hr incubation at 37 deg C with 5% CO2. After the addition of 2.5 uL of Steady-Glo. the plates are kept at RT for 30 min, before they are read on the ViewLux.
# Potency is read from the fitted curve at half-maximal effect.
Structure (SMILES),Potency,activation
CN(C)c1ccnc2sc(C(=O)c3ccccc3)c(N)c12,10 µM (active),–
Cc1csc(NC(=O)C2CCN(S(=O)(=O)c3ccccc3)CC2)n1,inactive,–
CCOC(=O)c1c(C)[nH]c(C)c1S(=O)(=O)N1CCC(C(=O)Nc2ccc(C)c(Cl)c2)CC1,inactive,–
COC(=O)c1cccc(Cn2nnc3sc4c(c3c2=O)CCC(C(C)(C)C)C4)c1 (stereo unspecified),inactive,–
O=C(c1ccc(F)cc1)N1CCCC(C(=O)N2CCCCC2)C1 (stereo unspecified),inactive,–
COc1ccc(-c2nnc(SCC(=O)Nc3ccc(C(C)C)cc3)nc2-c2ccc(OC)c(OC)c2)cc1OC,inactive,–
CCc1cccc(NC(=O)COC(=O)c2cc(=O)c3ccccc3o2)c1,14.1 µM (active),–
Cc1ccccc1CNC(=O)CCCn1nc(C)c2sc3ccccc3c2c1=O,inactive,–
COc1cccc(N=C2SC(C(=O)Nc3cccc(Cl)c3)CC(=O)N2C)c1 (stereo unspecified),inactive,–
CC(C)c1cc(NCc2ccccn2)n2c(nc3ccccc32)c1C#N,inactive,–
Cc1ccc2c(N)c(C(=O)c3ccccc3)sc2n1,8.91 µM (active),–
Cc1ccc(CNC(=O)CSc2c3c(nc4cc(Cl)ccc24)CCCC3)cc1,inactive,–
CCOc1ccc(CC(=O)NCCc2csc3nc(-c4ccccc4F)nn23)cc1,inactive,–
COc1cccc(C(=O)NCc2ccc3c(c2)CCN3C(=O)c2ccncc2)c1,inactive,–
Cc1nc2ccc(S(=O)(=O)NC(C(=O)NCc3ccccc3Cl)C(C)C)cc2s1 (stereo unspecified),inactive,–
O=C(CN1C(=O)COc2ccccc21)Nc1ccc(F)cc1,12.6 µM (active),–
Cc1cccc(C(=O)Nc2ccc(-c3nc4ncccc4o3)cc2C)c1,inactive,–
CC(C)(C)OC(=O)N1CCC(c2c(C(=O)NCCc3ccsc3)cnn2-c2ccc(F)cc2F)CC1,inactive,–
CC(C)n1c(O)c(N=Nc2ccccn2)c2ccccc21,12.6 µM (active),–
Cc1cccc(NC(c2cccc(F)c2)c2ccc3ccc(C)nc3c2O)n1 (stereo unspecified),inactive,–
COc1ccc2oc(=O)c(-c3cn4c(n3)sc3cc(OC)ccc34)cc2c1,inactive,–
Cc1cc(C)nc(NS(=O)(=O)c2ccc(NC(=O)c3cc(=O)c4ccc(C)c(C)c4o3)cc2)n1,inactive,–
Cc1ccc(-c2ccnc3nc(Sc4ncc(C(F)(F)F)cc4Cl)nn23)cc1,inactive,–
O=C(COc1ccccc1F)Nc1ccc(C(=O)OCc2cc(=O)n3nc(C4CC4)sc3n2)cc1,inactive,–
c1ccc(Cc2c(-c3ccco3)nc3c4ccccc4ccn23)cc1,6.31 µM (active),–
O=C(Nc1cccc2ccccc12)c1onc2c1CCCC2,12.6 µM (active),–

Structure (SMILES),Potency,activation
Cc1ccc(Cc2c(-c3ccco3)nc3ccc(Cl)cn23)cc1,12.6 µM (active),–
O=C(CSc1nc2ccc([N+](=O)[O-])cc2[nH]1)c1ccc(Cl)cc1,11.2 µM (active),–
CC(=O)c1cccc(NC(=O)c2nc(-c3ccccc3)n(-c3cccc(C)c3)n2)c1,inactive,–
Cc1nc(-c2ccccc2)sc1-c1nc(-c2ccccc2)ncc1S(=O)(=O)c1ccccc1,inactive,–
COc1cc(NC(=O)c2cc(C3CC3)nc3c2c(C)nn3-c2ccccc2)cc(OC)c1,inactive,–
Cc1cc(NC(=O)c2ccc(-c3ccc(Cl)cc3)o2)cc(-c2nc3ncccc3o2)c1O,inactive,–
COc1ccc([N+](=O)[O-])cc1NC(=O)COC(=O)/C=C/c1ccco1,11.2 µM (active),–
CCOCCCNC(=O)c1c(NC(=O)Cc2coc3ccc(C)cc23)sc2c1CCC2,inactive,–
O=C1OC(OC(=O)c2ccccc2Br)C(N2CCOCC2)=C1Cl (stereo unspecified),inactive,–
O=C(CSc1c2c(nc3ccc(Cl)cc13)CCCC2)NCc1ccco1,11.2 µM (active),–
COC(=O)c1ccc2nc(-c3ccc(Cl)cc3)c(Cc3cccc(F)c3)n2c1,inactive,–
CCC(C(=O)Nc1cc(OC)ccc1OC)n1c(=O)c(C(F)(F)F)nc2ccccc21 (stereo unspecified),inactive,–
CCCc1nc2c3ccccc3ccn2c1Cc1ccccc1C(F)(F)F,inactive,–
CCSc1nnc(-c2cc3c(s2)-c2ccccc2CC3)o1,12.6 µM (active),–
O=C(/C=C/c1ccc2c(c1)OCCO2)c1ccc(O)cc1,5.01 µM (active),–
O=C(Nc1ccccc1Cl)Nc1cccc2cccnc12,12.6 µM (active),–
CCCNC(=O)C1CCC(Cn2c(=O)c3sccc3n(Cc3ccccc3F)c2=O)CC1 (stereo unspecified),inactive,–
CCc1cc2c(cc(C(=O)OC)n2Cc2nc(-c3ccc(C)cc3)oc2C)s1,inactive,–
O=C(Nc1nnc(-c2ccccc2F)s1)c1ccccc1F,3.16 µM (active),–
Cc1ccc(NC(=O)Cn2nnc3sc4c(c3c2=O)CCC(C)C4)cc1 (stereo unspecified),inactive,–
COc1cccc(C(=O)NCC(=O)OCc2cc(=O)n3ccsc3n2)c1,inactive,–
Cc1ccc(-c2nc(SCc3ccc(Br)cc3)n3[nH]c(=O)cc3n2)cc1,inactive,–
Cn1c(=O)c2c(n3c4ccccc4nc13)NC(=O)CC2c1cccc(Cl)c1 (stereo unspecified),inactive,–
CCSc1ncc(Cl)c(C(=O)Nc2c(C(=O)c3ccccc3)oc3ccccc23)n1,inactive,–
CC(=O)c1nn(-c2ccc(OC(F)(F)F)cc2)nc1Nc1ccccc1,inactive,–
CN(C)c1ccc(NC(=O)c2ccncc2)c2ccccc12,inactive,–

Structure (SMILES),Potency,activation
CCOc1cccc(/C=C/c2ccc3ccccc3n2)c1OC(C)=O,inactive,–
Cc1n[nH]c(=O)n1-c1ccc(Oc2ccccc2)cc1,inactive,–
O=S(=O)(c1ccc(F)cc1)N1CCN(Cc2ccccc2C(F)(F)F)CC1,inactive,–
COc1ccc(NC(=O)c2sc3nc(-c4cc5cccc(OC)c5oc4=O)[nH]c(=O)c3c2C)cc1,inactive,–
O=C1/C(=C/c2cccs2)CCc2ccccc21,11.2 µM (active),–
O=C(Nc1nc2c(s1)CCCC2)c1ccccc1F,inactive,–
CC(C)C(=O)Nc1nc2c(s1)CC(C(C)(C)C)CC2 (stereo unspecified),inactive,–
CCc1cc2c(cc3c(=O)n(CC(=O)NCCc4ccc(OC)c(OC)c4)ncn32)s1,inactive,–
Cc1cccc(NC(=O)Cn2nc(-c3ccc(Cl)cc3)c3ccccc3c2=O)c1,inactive,–
O=c1[nH]nc(SCCS(=O)(=O)c2ccc(F)cc2)n1-c1ccccc1C(F)(F)F,11.2 µM (active),–
Cc1cc(C)c(-c2n[nH]c3c2C(c2ccccc2F)N(CCO)C3=O)c(O)c1 (stereo unspecified),inactive,–
COc1ccc(OCCCC(=O)OC(C)C(=O)Nc2ccccc2[N+](=O)[O-])cc1 (stereo unspecified),inactive,–
CCCNC(=O)CCC(=O)N1Cc2ccccc2Oc2ncccc21,inactive,–
COc1cccc(C(=O)c2sc3nc(-c4ccccc4)cc(C(F)(F)F)c3c2N)c1,inactive,–
COc1ccc(/C=C/C(=O)c2cc(Br)ccc(=O)c2O)cc1,12.6 µM (active),–
CCOc1cc(NC(=O)c2ccccc2C(=O)O)c(OCC)cc1NC(=O)c1ccccc1F,inactive,–
O=C(Nc1cc(-c2nc3ccccc3o2)ccc1Cl)c1cc([N+](=O)[O-])ccc1N1CCOCC1,inactive,–
CCN(CC)c1cc(NC2CCCCC2)c2c3c(onc13)-c1ccccc1C2=O,inactive,–
O=C(c1c(F)cccc1Cl)N1CCN(S(=O)(=O)c2ccc3c(c2)OCCCO3)CC1,inactive,–
Cc1cc(NCc2ccco2)n2c(nc3ccccc32)c1C#N,5.01 µM (active),–
CN(C)CCCn1c(-c2ccc(Cl)cc2)csc1=Nc1ccccc1,inactive,–
COc1ccc(Cl)cc1S(=O)(=O)N1CCC(c2ccncc2)CC1,inactive,–
O=C(CSc1nc(Nc2ccc(F)c(F)c2)c2ccccc2n1)c1ccc(Cl)cc1,inactive,–
CCc1cccc(NC(=O)COC(=O)C2CCN(c3ccc(C(F)(F)F)cn3)CC2)c1,inactive,–
Cc1cc(-c2ccccc2)n2nc(-c3ccccc3)cc2n1,inactive,–
CCOc1ccccc1C(=O)Nc1ccc2c(c1)N(C)C(=O)c1ccccc1S2,inactive,–

Structure (SMILES),Potency,activation
O=[N+]([O-])c1cccc(C=NN=Cc2ccccc2O)c1,10 µM (active),–
N#Cc1ccc(C2N=C(c3ccccc3)NO2)cc1 (stereo unspecified),inactive,–
CCOc1ccc(CCNC(=O)c2ccc3c(c2)sc2nc(-c4ccc(F)cc4)cn23)cc1OCC,inactive,–
COc1ccc(NC(=O)c2ccc3nc(C(C)C)oc3c2)cc1OC,inactive,–
COc1ccc(C(=O)Nc2onc3c2CCCC3)cc1,inactive,–
Cc1ccc(Cc2nc3ccccc3nc2SCC(=O)Nc2cccc(C(F)(F)F)c2)cc1,inactive,–
COc1c(Cl)cc(Cl)cc1C(=O)Nc1cccc2cccnc12,inactive,–
O=C(COC(=O)/C=C/c1nc2ccccc2s1)Nc1ccccc1Oc1ccccc1,inactive,–
S=c1[nH]nc(CSCc2ccc(Cl)cc2Cl)n1-c1ccccc1,inactive,–
Cc1nnc(NC(=O)/C=C/c2ccco2)s1,3.55 µM (active),–
O=C(c1cnc(Cl)c(Cl)c1)N1CCN(S(=O)(=O)c2ccc(F)cc2)CC1,inactive,–
COc1ccccc1CNC(=O)c1ccc(CS(=O)c2ccccc2Cl)o1 (stereo unspecified),inactive,–
CCCCC1S/C(=N/N=C/c2cccs2)NC1=O (stereo unspecified),–,2.71% [at 9.22 µM]
COc1ccc(-c2csc(-c3c(N)c(C(=O)c4ccc(OC)c(OC)c4)n4ccccc34)n2)cc1,inactive,–
Cc1cc2nc(-c3ccc(NC(=O)c4cc5ccccc5o4)cc3)oc2cc1C,inactive,–
Cc1cc(C)cc(NC(=O)COC(=O)c2cc(C)oc2C)c1,inactive,–
Cc1ccc(-c2nnc(SCC(=O)NCc3ccccc3)nc2-c2ccc(C)cc2)cc1,inactive,–
S=c1[nH]nc(/C=C/c2ccccc2)o1,inactive,–
CC(=O)c1ccc(NC(=O)CSc2c(C(C)C)cnc3c2c(=O)n(C)c(=O)n3C)cc1,inactive,–
CCC(=O)Nc1cccc(-c2nc3cc(C)ccc3o2)c1,inactive,–
Cc1c(CNC(C)c2ccccc2)c(C(=O)O)c(C)n1Cc1c(F)cccc1Cl (stereo unspecified),inactive,–
S=c1[nH]nc(-c2ccco2)n1/N=C/c1ccccc1,10 µM (active),–
O=C(Nc1cccc2cccnc12)c1cccc2c(Br)cccc12,inactive,–
